pAkt inh: HTS Assay for Inhibitors of Akt Phophorylation: Primary Screen; actives 0.32% (n = 360,000); activity change, % for hits at 50 µM; Neuro2A IGF-stimulated pAkt S473 HTRF, 20 min; stronger effect = lower value; in the data active = activity change below about -80%; inconclusive = mostly about -51% to -80%
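Single-point screen (50 µM final compound) in Neuro2A cells stimulated 20 min with 6 nM IGF at 37 deg C. After lysis, Ser473-phosphorylated Akt read by HTRF (ex 330 nm, em 615/665 nm) as the 665/615 ratio.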
DRD3 antagonist: qHTS of D3 Dopamine Receptor Antagonist: qHTS | D(3) dopamine receptor (Homo sapiens), P35462 | D3R cells, DiscoveRx beta-arrestin luminescence, antagonist mode; stronger effect = lower value | max response, negative = inhibition, % | actives 2.5% (n = 360,000) | AID 652054, 2013; in the data active = max response below about -50%; inconclusive = no clear call, values can overlap the other calls
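Cells plated overnight at 1500 cells/well, then exposed to library compounds with dopamine controls for 90 minutes at 37 degrees C. DiscoveRx reagent added for 30–60 minutes at room temperature; luminescence read, quantitative HTS format.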
PI4K2A block: qHTS for small molecular inhibitors of PI4K2A; purified PI4K2A, ADP-Glo luminescence, 1 h; stronger effect = lower value; activity change, negative = inhibition, % at 76.9 µM; actives 0.13% (n = 420,000); AID 1346378, 2018; in the data active = activity change below about -50%; inconclusive = mostly about -30% to -49%
Target sequence (Q9BTU6 whole entry, looked up): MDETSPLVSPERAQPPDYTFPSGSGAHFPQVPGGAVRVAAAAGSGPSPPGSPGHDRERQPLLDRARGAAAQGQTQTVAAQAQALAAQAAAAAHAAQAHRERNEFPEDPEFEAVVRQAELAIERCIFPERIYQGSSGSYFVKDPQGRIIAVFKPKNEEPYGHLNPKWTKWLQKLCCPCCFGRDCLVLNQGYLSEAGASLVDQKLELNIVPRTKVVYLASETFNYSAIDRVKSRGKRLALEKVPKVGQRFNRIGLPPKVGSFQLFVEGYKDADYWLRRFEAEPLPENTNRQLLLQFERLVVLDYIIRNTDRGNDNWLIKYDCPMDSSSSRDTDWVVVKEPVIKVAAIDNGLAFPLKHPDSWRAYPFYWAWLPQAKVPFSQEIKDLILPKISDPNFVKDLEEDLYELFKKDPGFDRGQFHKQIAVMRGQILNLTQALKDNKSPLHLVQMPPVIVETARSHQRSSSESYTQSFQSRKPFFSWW
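In this quantitative HTS, ADP production by PI4K2A was quantified luminescently after 1 h at ambient temperature; 100 microM adenosine served as plate-quality control.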
LDHA inh: qHTS assay for inhibitors of human lactate dehydrogenase; purified LDHA, NADH/diaphorase-resazurin fluorescence; stronger effect = lower value; activity change, % (values are at about 110 or 230 µM); actives 0.15% (n = 480,000); AID 1347041, 2019; in the data active = activity change below about -30%; inconclusive = mostly about -25% to -30%
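Human LDH5 (2 nM) was incubated with 0.06 mM NADH and 0.2 mM pyruvate for 5 min at room temperature in Tris pH 7.4. Remaining NADH was coupled through diaphorase/resazurin, and resorufin fluorescence was read at 0 and 20 min.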
DRD3 agonist: qHTS of D3 Dopamine Receptor Agonist: qHTS; max activation, %; AID 652048, 2013; D3R DiscoveRx beta-arrestin cells, luminescence, 90 min; actives 0.58% (n = 410,000); in the data active = max activation above about 30%
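Cells at 1500/well, incubated overnight, then treated with pinned compounds (dopamine as control) for 90 min at 37 degrees C. DiscoveRx reagent added for 30 - 60 minutes at room temperature; luminescence read.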
RGS4 inh: Inhibitors of Regulator of G Protein Signaling (RGS) 4: qHTS | AID 504845, 2011 | Transcreener GDP fluorescence polarization, RGS4-accelerated GTP hydrolysis | Regulator of G-protein signaling 4 (Homo sapiens), P49798 | Potency, µM (highest dose often 114 µM), most hits filed as inhibitors | actives 0.039% (n = 390,000); active = well fitted inhibition curve with a large enough effect; inconclusive = small, poorly fitted or top-dose-only effect; inactive = no such curve, though single readings can be large or run the other way; note: nearly all actives have a fitted effect of over 75% in size
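MLSMR compounds (23 nl, pin-transferred) preincubated 10 min at room temperature with a 500nM (2x) first reagent, then RGS4 at 900nM (2x) plus Transcreener GDP mix added; fluorescence polarization (620/688 nm) read before and after 90 min at 30 °C.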
Numbers stand for hits; [ ] = dose if it differs, or a comment. Compounds with a hit are over-represented: about 2.8% of the library has one in this group of screens.

Screening CC(=O)NC(C)c1ccc(C(=O)CSc2cc(Cl)ccc2Cl)cc1 (configuration not stated) returned LDHA inh inactive.
For Nc1nc(N)c2cc([N+](=O)[O-])ccc2n1 the results were pAkt inh inactive, DRD3 antagonist inactive, PI4K2A block inactive, LDHA inh -30, DRD3 agonist inactive and RGS4 inh inactive.
`COc1ccccc1N1CCN(Cc2cc(Br)c(O)c3ncccc23)CC1` gave pAkt inh inactive, DRD3 antagonist -84, PI4K2A block inactive, LDHA inh inactive, DRD3 agonist inactive and RGS4 inh inactive.
Cc1ccc(S(=O)(=O)C=CS(=O)(=O)c2ccc(C)cc2)cc1 was read as pAkt inh inactive, DRD3 antagonist -99.4, PI4K2A block inactive, LDHA inh inconclusive and DRD3 agonist inactive.
For COc1ccc2c(c1)C1(Nc3ccccc3-c3nc4ccccc4n31)C(=O)N2 (configuration not stated) the results were pAkt inh inactive, DRD3 antagonist -59, PI4K2A block inactive, LDHA inh inactive, DRD3 agonist inactive and RGS4 inh inactive.
Screening CC(C)C[C@@H](CN)NC(=O)c1nc[nH]c1C(=O)N[C@@H](Cc1ccccc1)C(=O)CNC[C@H](C)NC(=O)c1nc[nH]c1C(=O)N[C@@H](CC(C)C)C(=O)O returned pAkt inh inactive, DRD3 antagonist inactive, PI4K2A block inactive, LDHA inh inactive, DRD3 agonist inactive and RGS4 inh inactive.
CCCSc1cc(NCCOC(=O)CCC)c([N+](=O)[O-])c2nonc12 was read as pAkt inh inactive, DRD3 antagonist inactive, PI4K2A block inactive, LDHA inh inactive, DRD3 agonist inactive and RGS4 inh inconclusive.
Screening Cc1nn(-c2ccccc2)c(=S)n1-c1ccccc1 returned pAkt inh inactive, DRD3 antagonist inactive, PI4K2A block inactive, LDHA inh inactive, DRD3 agonist inactive and RGS4 inh inactive.
CN1CCN(C(CNC(=O)C(=O)Nc2ccc3c(c2)OCCO3)c2ccc(F)cc2)CC1 (configuration not stated) was read as pAkt inh inactive, DRD3 antagonist inactive, PI4K2A block inactive, LDHA inh inactive, DRD3 agonist 107.6 and RGS4 inh inactive.
Screening Cc1cc(C)c(C)c(OCCN2CCOCC2)c1 returned pAkt inh inactive, DRD3 antagonist inactive, PI4K2A block inactive, LDHA inh inactive, DRD3 agonist inactive and RGS4 inh inactive.
For COC(=O)c1cccc(NC(=O)C23CC4CC(C2)CC(C(=O)Nc2cccc(C(=O)OC)c2)(C4)C3)c1 the results were LDHA inh inactive.
`COc1ccc(CC(C)N2CCN(c3cccc(C(F)(F)F)c3)CC2)cc1OC` (configuration not stated) gave pAkt inh inactive, DRD3 antagonist -87.8, PI4K2A block inactive, LDHA inh inactive, DRD3 agonist inactive and RGS4 inh inactive.
For N#Cc1ccc(CNCCN2CCCC2)cc1 the results were LDHA inh inactive.
COCCCNCCCCOc1ccccc1-c1ccccc1 was read as pAkt inh inactive, DRD3 antagonist -77.6, PI4K2A block inactive, LDHA inh inactive, DRD3 agonist inactive and RGS4 inh inactive.
COc1ccc2ccccc2c1CN1CCN(C(=O)c2ccco2)CC1 was read as pAkt inh inactive, DRD3 antagonist inactive, PI4K2A block inactive, LDHA inh inactive, DRD3 agonist 47.9 and RGS4 inh inactive.
`O=C(N/N=C/c1ccc[nH]1)c1sc2ccccc2c1Cl` gave pAkt inh inactive, DRD3 antagonist -64.7, PI4K2A block inactive, LDHA inh inactive, DRD3 agonist inactive and RGS4 inh inactive.
For COc1cc(S(=O)(=O)N2CCCC2)c(OC)cc1Cl the results were LDHA inh inactive.
For CCOc1cc(/C=C2\N=C(SC)SC2=O)cc([N+](=O)[O-])c1OC(C)=O the results were pAkt inh inactive, DRD3 antagonist inactive, PI4K2A block inactive, LDHA inh inactive, DRD3 agonist inactive and RGS4 inh inactive[11.4 µM].
C[C@H](CO)N1C[C@H](C)[C@@H](CN(C)C(=O)NC2CCCCC2)Oc2ccc(NC(=O)Nc3ccc(C(F)(F)F)cc3)cc2C1=O was read as pAkt inh inactive, DRD3 antagonist inactive, PI4K2A block inactive, LDHA inh inactive, DRD3 agonist 54 and RGS4 inh inactive.
`CCCC(=O)Nc1ccc(NC(=O)CCc2ccccc2)cn1` gave pAkt inh inactive, DRD3 antagonist -56, PI4K2A block inactive, LDHA inh inactive, DRD3 agonist inactive and RGS4 inh inactive[11.4 µM].
COC(=O)C1=C(C)N(c2cccc(C)c2)C(=S)NC1c1ccc(C)s1 (configuration not stated) was read as LDHA inh inactive.
O=S(=O)(Nc1ccon1)c1ccc(F)c(F)c1 was read as pAkt inh inactive, DRD3 antagonist -81.0, PI4K2A block inactive, LDHA inh inactive, DRD3 agonist inactive and RGS4 inh inactive.
O=C(NNC(=O)c1ccccc1O)c1ccc(Br)cc1 was read as pAkt inh inactive, DRD3 antagonist inactive, PI4K2A block inactive, LDHA inh inactive, DRD3 agonist inactive and RGS4 inh inactive.
`CCCCCCCCCC(=O)Nc1ccc(C)c(C)c1` gave LDHA inh inactive.
`COc1ccc(S(=O)(=O)NNC(=O)c2cccs2)cc1` gave pAkt inh inactive, DRD3 antagonist inactive, PI4K2A block inactive, LDHA inh inactive, DRD3 agonist inactive and RGS4 inh inactive.
For Cc1ccc(-c2ccnc(=S)[nH]2)cc1C the results were LDHA inh inactive.
For Cn1cccc1C(=O)Nc1nc(-c2ccccn2)cs1 the results were pAkt inh inactive, DRD3 antagonist -56, PI4K2A block inactive, LDHA inh inactive, DRD3 agonist inactive and RGS4 inh inactive.
CCN1CCN(c2nc(-c3ccccc3)c3ccccc3n2)CC1 was read as pAkt inh inactive, DRD3 antagonist -82.1, PI4K2A block inactive, LDHA inh inactive, DRD3 agonist inactive and RGS4 inh inactive.
CCOc1ccc(-c2nc(CNC(=O)Nc3ccccc3OCC)c(C)o2)cc1 was read as LDHA inh inactive.
O=C(CSc1ncc(-c2ccc(F)cc2)o1)Nc1ccc(Cl)cc1 was read as LDHA inh inactive.
`CCCCN(CC)CCNC(=O)c1cc2c(-c3ccccc3F)nn(C)c2s1` gave pAkt inh inactive, DRD3 antagonist -61.2, PI4K2A block inactive, LDHA inh inactive, DRD3 agonist inactive and RGS4 inh inactive.

Screening results deposited in PubChem BioAssay by National Center for Advancing Translational Sciences (NCATS).
